Our source for the survival values is PubChem BioAssay AID463173 (ICCB-Longwood Screening Facility, Harvard Medical School, 2010).

Among all 52,000 compounds or so, about 4,300 (8.3%) were called active. Cut-off read from the data, not from the text of the source: active = survival mostly below about 52% (no sharp cut-off); inactive = mostly above about 56%. The full list was thinned out, with actives kept by preference.

In this assay the test system is DeltatarO mutant. Kind of assay: growth inhibition of S. aureus wild type versus tarO mutant, primary screen, teichoic acid synthesis inhibitors, RN4220, OD600 (AID 463173). The following applies: OD600, 18 h, hits give low values, screened at 18.75 µg/mL (by protocol).
Take `O=C(CSc1nnc2scc(-c3ccccc3)n12)Nc1ccc(Cl)cc1`: the survival was 56% (inactive).
Then `Cc1ccc(OCC(=O)Nc2ccc(-c3nc4ccc(C)cc4o3)cc2)cc1`, with 66% (inactive).
Then `Cc1noc(NS(=O)(=O)c2ccc(NC(=O)COc3ccccc3Br)cc2)c1C`, with 53% (inactive); and `Cc1ccc(Cl)cc1-n1nnc(-c2nc(-c3ccc4c(c3)OCO4)no2)c1C`, with 122% (inactive); and `CC(=O)c1ccc(NC(=O)c2cc(-c3ccc(Cl)c(Cl)c3)on2)cc1`, with 47% (active).
Take `CCCCNC(=O)C1CCN(Cc2cccc(OC)c2O)CC1`: the survival is 78% (inactive).
Take `Cc1nn(C(=O)c2ccc(Cl)cc2)c(C)c1S(=O)(=O)N1CCCCCC1`: the survival was 80% (inactive).
With `N#CCN(CC#N)C(=O)Cc1cccs1`, the survival is 102% (inactive).
On to `COC(=O)CSc1ncc(C#N)c(N)n1`, for which the survival is 110% (inactive).
As to `COc1ccc2nc(NC(=O)c3cc(=O)c4cc(C)cc(C)c4o3)sc2c1`, the survival is 69% (inactive).
As to `CCOc1ccccc1CNC(=O)c1ccc(Cn2c(SCc3ccccc3)nc3cccnc32)cc1`, the survival was 74% (inactive).
With `CCOCCCNC(=O)c1c[nH]c2ccc(S(=O)(=O)N(C)c3ccc(Cl)cc3F)cc2c1=O`, the survival was 124% (inactive).
As to `Cc1cc(C)cc(-n2ccnc(NCCc3ccccc3)c2=O)c1`, the survival is 101% (inactive).
Then `O=C(Nc1nnc(S(=O)(=O)N2CCCCC2)s1)c1ccccc1Br`, with 61% (inactive); and `O=C(NCCc1ccccc1)c1cc(Sc2cccc(Cl)c2)nc2ccccc12`, with 88% (inactive).
The figure for `CC(C)(C)OC(=O)N1CCC(c2c(C(=O)NC3CCN(Cc4ccccc4)CC3)cnn2-c2ccc(F)cc2F)CC1` is -2% (active).
Then `O=C1CC(NC2CC2)C(=O)N1c1ccccc1` (stereo not drawn), with 93% (inactive).
Take `CCOC(=O)N1CCc2c(sc(NCc3ccc(N(C)C)cc3)c2C(=O)Nc2ccc(OC)cc2)C1`: the survival is 77% (inactive).
The figure for `Cc1[nH]c2ccccc2c1C1(O)C(=O)N(Cc2ccccc2)c2ccc(Br)cc21` (stereo not drawn) is 3% (active); for `COc1ccc(S(=O)(=O)Cc2ccc(C(=O)N3CCN(c4cc(C)ccc4C)CC3)o2)cc1` it is 130% (inactive).
Take `Cc1ccc(S(=O)(=O)Nc2nc(C)c(NC(=O)NC3C=NN=C3)s2)cc1`: the survival was 90% (inactive).
Regarding `CCc1ccc(CN2CCC(C(=O)N(C)CCc3ccc(OC)c(OC)c3)CC2)cc1`, the survival was 81% (inactive).
For the molecule `COc1ccc(CNC(=O)CSc2ncc3c(n2)-c2ccc(Cl)cc2N(Cc2ccccc2)S3(=O)=O)cc1`, the survival was 49% (inactive).
Consider `Cc1ncc(CO)c2c1Oc1nc(-c3ccc(F)cc3)nc(SCc3ccc(F)cc3Cl)c1C2`, for which the survival was 58% (inactive).
Turning to `Cc1cccc(C(=O)Nc2nnc(S(=O)(=O)N3CCCc4ccccc43)s2)c1`, the survival was 17% (active).
The figure for `Cc1ccccc1CCNC(=O)C1CCN(c2nc3ccccc3nc2C(F)(F)F)CC1` is 72% (inactive); for `COc1ccc(NC(=O)CN2C(=O)CCc3cc(S(=O)(=O)N4CCOCC4)ccc32)c(OC)c1` it is 80% (inactive); for `COCCn1c(C)cc(O)c(C(c2ccccc2Cl)N2CCN(c3ccccc3)CC2)c1=O` (stereo not drawn) it is 87% (inactive).
Then `Cc1ccc(NC(=O)Cn2c(=O)n(CC(=O)NCCc3ccccc3)c(=O)c3ccccc32)cc1`, with 89% (inactive).
With `O=C(CNCC1CCCCC1)Nc1cccc(F)c1`, the survival was 88% (inactive).
Take `Cc1cc(C)c2c(CC(=O)Nc3ccc(S(=O)(=O)Nc4ncccn4)cc3)coc2c1`: the survival was 83% (inactive).
Then `Cc1ccc(Nc2cc(C)c(C#N)c3nc4ccccc4n23)c(C)c1`, with 38% (active).
As to `CCCCCC(=O)Nc1ccc(NC(=O)c2cc3ccccc3o2)c(OC)c1`, the survival was 68% (inactive).
Then `O=C(Cn1nc(-c2ccccc2)c2cnc3ccc(F)cc3c21)NC1CCCC1`, with 102% (inactive); and `COc1cc(NC(=O)CN2CCN(CC(=O)Nc3ccc(F)cc3)CC2)cc(OC)c1`, with 70% (inactive); and `Cc1ccc(NS(=O)(=O)c2c(C(=O)N3CCC(C)CC3)c(C)n(C)c2C)cc1Cl`, with 126% (inactive).
The figure for `COCCCNC(=O)CSc1nc2c(sc3ccccc32)c(=O)n1CCc1ccc(OC)c(OC)c1` is -4% (active); for `Cc1ccccc1OCCCn1c(CCNC(=O)C2CCCCC2)nc2ccccc21` it is 61% (inactive).
Then `Cc1ccc(-c2cc(C(F)(F)F)c(C#N)c(SCC(=O)Nc3ccccc3)n2)cc1`, with 53% (active).
Take `Cc1ccc(NC(=O)CSc2nc(-c3cccs3)cc(C(F)(F)F)n2)cc1C`: the survival was 155% (inactive).
Turning to `CCCNC(=O)c1ccc(Cn2c(SCC(=O)NC(C)C)nc3ccccc3c2=O)cc1`, the survival was 102% (inactive).
`CC(Oc1ccc(Br)cc1)C(=O)N(Cc1nc(-c2ccccc2)no1)C(C)C` (stereo not drawn): the survival is 97% (inactive).
As for `CCOC(=O)c1c(-c2ccc(C)cc2)csc1NC(=O)c1cc(=O)c2cc(Cl)ccc2o1`, the survival was 116% (inactive).
The figure for `O=C(O)C(=Cc1ccc(-c2cccc(C(F)(F)F)c2)o1)C(=O)O` is 65% (inactive); for `Cc1ccc(CNC(=O)C2CCN(S(=O)(=O)c3cn(C)cn3)CC2)cc1` it is 115% (inactive); for `O=C(CN1C(=O)c2ccccc2Sc2ccc(C(=O)N3CCOCC3)cc21)Nc1ccc(Cl)cc1F` it is 94% (inactive).
On to `O=C(CCn1cnc2onc(-c3ccc(F)cc3)c2c1=O)N1CCN(c2ccccc2)CC1`, for which the survival was 60% (inactive).
Turning to `COc1ccc(C(=O)Nc2ccc(-c3nnc4n3CCCCC4)cc2)cc1`, the survival is 0% (active).
With `COc1ccc(OC)c(NC(=O)CSc2ccc(-c3sc(C)nc3C)nn2)c1`, the survival is 83% (inactive).
In the case of `CCCCCNc1nc2c(-c3ccccc3)nnn2c2ccccc12`, the survival was 80% (inactive).
The figure for `CCCCN(CC)C(=O)c1nn(-c2ccc(OC)cc2)c(=O)c2c1c1ccccc1n2C` is 82% (inactive); for `CCCN(CCC)CC(O)Cn1cc(/C=C/C(=O)c2ccc(OC)cc2)c2ccccc21` (stereo not drawn) it is 11% (active); for `Cc1ccc(CNc2ccc(-c3nc(-c4ccncc4)no3)cc2[N+](=O)[O-])cc1` it is 39% (active).
Then `CC(=O)Nc1cccc(NC(=O)C(=O)NCCc2csc3nc(-c4ccccc4F)nn23)c1`, with 64% (inactive); and `COc1ccc(NC(=O)CCc2c(C)nn(-c3ccc(N4CCCCC4)nn3)c2C)cc1Cl`, with 87% (inactive); and `Cc1cc(=O)c2cc(Br)ccc2[nH]1`, with 71% (inactive).
For `CN1CCN(C(=S)NCC2CCCO2)CC1` (stereo not drawn), the survival is 64% (inactive).
As to `COc1ccc(-c2csc3ncnc(Nc4cccc(F)c4)c23)cc1`, the survival is 0% (active).
